# Rows were chosen to be rich in hits. Some 1.4% of all compounds tested hit in one or more screens of this group.
# Sa ugtP lethal = growth inhibition of ugtP-null S. aureus, primary screen, RN4220 ugtP deletion, OD600 | 16 h | growth inhibition, % (no concentration beside the values) | 330,000 compounds, 0.54% hits | AID 1259309, 2017; in the data active means growth inhibition above about 68%;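 further: plate controls were untreated wells for no effect and antibiotic for full effect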
# PrP UTR inh = inhibition of PrP 5' UTR reporter expression. 340,000 compounds, 0.35% hits. AID 488862, 2010. cell-based PrP 5' UTR mRNA reporter, plate reader. inhibition, % (concentration not given with the values); in the data active means inhibition above about 52%; further: 0 = median of the neutral control wells
# PfHsp40 rescue = rescue of yeast from PfHsp40 toxicity, primary screen, S. cerevisiae, ATP luminescence. S. cerevisiae expressing PfHsp40, growth rescue. 340,000 compounds, 0.68% hits. growth rescue, % at 12.5 µM; in the data active means growth rescue above about 28%, passing the limit was not always enough; inconclusive means no clear call, values can overlap the other calls;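 further: yeast W303a lacking pdr1 and pdr3 grown in galactose medium; growth measured after three days at 30 °C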
# Yp Topo-I inh = Yersinia pestis topoisomerase I inhibitors, primary screen, biochemical, cleavage product accumulation, plate reader, single point; activity, % at 10 µM; DNA topoisomerase I (Yersinia pestis CO92); Y. pestis Topo-I cleavage product accumulation; 360,000 compounds, 0.064% hits; in the data active means activity above about 50%, passing the limit was not always enough; inconclusive means no clear call, values can overlap the other calls
# Sa RN4220 lethal = growth inhibition of S. aureus RN4220, primary screen, OD600; 16 h; inhibition, % (concentration not given with the values); 330,000 compounds, 0.33% hits; AID 1259311, 2017; in the data active means inhibition above about 85%;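 further: plate controls were untreated cells for no effect and reference antibiotic for full effect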
# BJeLR lethal = MLPCN primary cell-based screen for lethality selective to Ras in HRASV12 cells. 300,000 compounds, 0.17% hits. inhibition, % (test concentration not listed). BJeLR (HRASV12) viability, CellTiter-Glo ATP luminescence, 48 h; in the data active means inhibition above about 50%; inconclusive means no clear call, values can overlap the other calls
# * marks the source's active call; other numbers are inactive results; ? = inconclusive; . = no result given.
SMILES,Sa ugtP lethal,PrP UTR inh,PfHsp40 rescue,Yp Topo-I inh,Sa RN4220 lethal,BJeLR lethal
C[C@@H]1C[C@H]2OC(=O)C3(CO3)[C@H]2[C@H](O)[C@]2(C)C(=O)C3OC3[C@@H]12 (stereo partly drawn),.,.,.,.,.,72.9*
COC(=O)C1=C(C)N(Cc2ccccc2)C(=NCc2ccc3c(c2)OCO3)NC1c1ccccc1 (stereo not drawn),-1.3,.,.,.,1.8,.
CCN1CCN(CCNC(=O)c2ccc(/C=C3/Sc4ccccc4N(Cc4ccccc4C)C3=O)cc2)CC1,18.1,-8.1,-1.9,-0.4,-1.6,75.5*
CCOC(=O)C(O)(c1ccc(NC(=S)NC(=O)c2ccc(Cl)cc2Cl)cc1)C(F)(F)F (stereo not drawn),83.7*,-2.8,1.3,2.1,24.0,12.2
CCCCC(CC)c1nnc(NC(=O)c2cccs2)s1 (stereo not drawn),-23.5,-13.7,264.2*,-11.0,-0.6,0.9
CCCCCCC[N+](CC)(CC)CCCCc1ccc(Cl)cc1,100.3*,-10.8,-0.7,-4.7,94.5*,.
CCc1cccc(N=c2c([N+](=O)[O-])nn(-c3ccc(Cl)cc3)n2O)c1,91.8*,4.3,3.5,-10.0,94.5*,2.7
CN(CC(=O)Nc1ccc(Cl)c(C(F)(F)F)c1)C(=O)CCN1C(=O)C2CCCCC2C1=O (stereo not drawn),93.6*,-54.4,-1.0,3.0,67.0,2.0
COc1ccccc1-c1cc(=O)c2c(O)ccc([N+](=O)[O-])c2o1,23.1,-8.4,-0.8,3.5,25.1,-19.0
CCOc1ccc(N2C(=O)NC(=O)C(=Cc3ccc(N4CCCCC4)o3)C2=O)cc1,1.8,.,.,.,2.7,.
O=C(c1cc2ccccc2o1)N(Cc1ccco1)Cc1cccs1,16.5,-8.3,164.8*,49.9,3.7,7.5
Cc1ccc(C)c(-c2nnc(NC(=O)c3ccc([N+](=O)[O-])o3)o2)c1,90.0*,-17.0,-0.8,-5.2,6.1,0.8
COc1ccc(-c2ccc(C3C4C=CCC[C@@]4(C)C(=O)N3Cc3ccccc3)c(F)c2)cc1 (stereo partly drawn),11.9,.,.,.,1.8,.
Nc1ccc2oc(-c3ccccc3Cl)cc(=O)c2c1O,93.6*,-22.8,7.6,3.5,14.2,-18.5
CCOC(=O)C1C2COc3ccccc3C2N2C(=O)c3ccc(C)cc3NC(=O)[C@@]12C (stereo partly drawn),-16.9,.,.,.,-1.5,.
CN1C2CCC1C(C(=O)O)C(OC(=O)c1ccccc1)C2 (stereo not drawn),-5.0,1.2,-0.4,2.9,0.9,.
COC(=O)C1=C(c2cccc(OC)c2OC)CC2CCC1N2C(=O)N1CCC(O)CC1 (stereo not drawn),-5.4,.,.,.,4.7,.
O=C(N/N=C/c1ccc(O)c2ncccc12)c1cccc(Br)c1,.,13.1,104.9*,-9.8,.,13.0
O=c1cc(-c2ccccc2Cl)oc2c([N+](=O)[O-])c(O)cc(O)c12,90.8*,15.9,1.7,-4.0,87.2*,5.9
COc1ccc(O)c(-c2cc(-c3cccc(Br)c3)n[nH]2)c1,86.0*,-58.1,1.8,-5.3,41.5,7.7
CC(C)[C@H]1C=C(C(=O)O)O[C@@H](OCCCCO)C1,.,-5.0,55.9*,5.9,.,14.6
Cc1cccc(NC(=S)NNC(=O)c2csc3c2CCCC3)c1,-20.8,-25.0,140.7*,-4.4,5.3,0.3
CC1(C)OC2C(CO)OC(n3c(N4CCCCC4)nc4c(N)ncnc43)C2O1 (stereo not drawn),6.0,.,.,.,4.6,.
COc1ccc2nc(/N=C/c3c(C)[nH]n(-c4ccc(C)cc4C)c3=O)sc2c1,.,-30.7,-0.7,0.5,.,1.4
CCOC(=O)[C@@H]1[C@H]2COc3cc(OC)ccc3[C@@H]2N2C(=O)N(c3cccc(C)c3)C(=O)[C@]12C,.,-6.5,64.7*,-9.3,.,.
SMILES,Sa ugtP lethal,PrP UTR inh,PfHsp40 rescue,Yp Topo-I inh,Sa RN4220 lethal,BJeLR lethal
CC(C)(C)N1C(CC(=O)O)c2cc(C(F)(F)F)ccc2S1(=O)=O (stereo not drawn),-5.6,.,.,.,4.2,.
COc1cccc(-c2sc3ccc(OC)cc3c2-c2ccc(OCCN3CCCC3)cc2)c1,90.4*,-22.7,40.1*,-21.4,95.3*,.
CC1COC(=O)C(CC(=O)OC(C)(C)C)CC=CCC(CC(=O)N(CCO)Cc2ccccc2)C(=O)N1 (stereo not drawn),0.9,.,.,.,2.7,.
S=C(N/N=C/c1ccccc1Cl)Nc1ccccc1,.,3.0,1.3,4.5,.,-11.9
COc1cccc(C2NC(=S)NC3=C2CCc2ccccc23)c1 (stereo not drawn),-3.5,-10.1,173.0*,10.9,5.0,-9.4
Cc1nn2c(NCc3ccccn3)cc(C(C)C)nc2c1-c1ccccc1,-0.2,-11.8,36.9*,18.4,-1.5,-10.0
Nc1ccc2c(c1)Cc1ccccc1-2,5.6,-40.8,1.3,-5.8,3.4,10.7
Cc1ccccc1CN1C2c3ccccc3CC2OCCS1(=O)=O (stereo not drawn),11.6,.,.,.,12.7,.
S=C(NN=Cc1ccccc1Cl)Nc1ccccc1,91.1*,.,.,.,-2.5,.
CC(C)C(=O)Nc1ccc(C(=O)NCc2cccnc2)cc1,-9.4,-8.2,-0.3,-0.2,1.9,77.8*
Cc1ccccc1-c1nc2cc(N)ccc2o1,-5.9,-63.2,0.9,1.0,8.6,4.2
O=[N+]([O-])c1ccc2c(c1)C(=NO)c1ccccc1-2,97.5*,.,.,.,12.6,.
COC(CC1OC1C(O)C(C)OCc1ccccc1)OC (stereo not drawn),5.3,.,.,.,7.1,.
O=C(NN(c1ccccc1)c1ccccc1)c1ccc([N+](=O)[O-])o1,-3.1,-63.8,0.0,6.8,11.6,1.3
O=C(O)c1ccc(C=NN=C2c3ccccc3-c3ccccc32)cc1,.,-17.7,-0.6,-6.2,.,.
CCCCCCCCNC(=O)CCNC(=O)c1ccc(C(C)(C)C)cc1,-21.2,-6.4,47.1*,2.1,2.0,-5.5
CNc1cc(-n2nc(C)cc2-c2ccccc2)ncn1,5.6,-115.3,-0.7,3.7,-1.3,-5.5
C=C(C=O)CC1CC(O)[C@]2(C)OC3CC4OC5C[C@]6(C)O[C@]7(C)CCC8OC9C[C@]%10(C)OC%11C(C)=CC(=O)OC%11CC%10OC9CC(C)C8OC7CC6O[C@]5(C)CC5OC5C4OC3CC2O1 (stereo partly drawn),10.0,.,.,.,8.2,.
Cc1ccc(-c2cc(C(F)F)nc(N3CCC(C)CC3)n2)cc1,91.4*,-1.1,-2.0,2.8,-5.0,-13.1
CCC1Cc2cc(O)ccc2C2=C1c1ccc(O)cc1CC2CC (stereo not drawn),88.8,.,.,.,97.8*,.
CC1CN(C(C)CO)C(=O)c2cccc(NC(=O)Nc3ccc(C(F)(F)F)cc3)c2OC1CN(C)S(C)(=O)=O (stereo not drawn),-11.9,.,.,.,-0.7,.
COc1cc(O)c(CC=C(C)C)c(O)c1C(=O)CCc1ccc(O)cc1,91.6*,-11.1,209.6*,-30.7,72.5,-6.7
CCN(CC)c1ccccc1,11.9,-5.2,-0.8,2.9,5.9,.
CC(=O)OC1CC[C@@]2(C)C(=CCC3C4CCC(C5(C)OCCO5)[C@@]4(C)CCC32)C1 (stereo partly drawn),5.1,.,.,.,-3.5,.
COc1ccc(S(=O)(=O)Nc2cccc3c2OC(CN(C)S(=O)(=O)c2cn(C)cn2)C(C)CN(C(C)CO)C3=O)cc1 (stereo not drawn),0.0,.,.,.,8.0,.

# Compound activity as filed in PubChem BioAssay.
